DAX1 inh-1 – inhibitors of human orphan nuclear receptor DAX1 (NR0B1). AID 504766. P51843. HEK293 Gal4-DAX1 luciferase reporter, luminescence. 340,000 tested, 0.99% active. inhibition, % at 6.75 µM;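 active means inhibition above the mean over all tested compounds plus 3 SD, cut at about 4.2% in these data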;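 further: 0% = DAX1-transfected cells with DMSO and 100% = empty-vector control cells with DMSO; inhibition shows as a rise in luminescence from relieved DAX1 repression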
Target sequence (P51843 207-470 limits assumed): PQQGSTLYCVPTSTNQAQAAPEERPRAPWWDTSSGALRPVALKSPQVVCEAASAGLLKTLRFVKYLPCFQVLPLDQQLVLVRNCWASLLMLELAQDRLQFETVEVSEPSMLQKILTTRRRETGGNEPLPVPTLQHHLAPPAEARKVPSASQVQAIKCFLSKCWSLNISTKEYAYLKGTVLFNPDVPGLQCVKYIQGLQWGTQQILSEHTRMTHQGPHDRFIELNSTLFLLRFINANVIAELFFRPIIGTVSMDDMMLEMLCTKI
DAX1 inh-2 – inhibitors of DAX1 repression of SF-1 activated StAR promoter; HEK293T StAR-luciferase reporter, SF-1/DAX-1 repression relief; inhibition, % at 6.8 µM; 370,000 tested, 1.1% active;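 active means inhibition above the mean over all tested compounds plus 3 SD, cut at about 3.6% in these data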;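 further: 0% = DAX-1 cells with DMSO and 100% = cells lacking DAX-1 with DMSO; higher inhibition means more luminescence from relief of DAX-1 repression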
hcDAF-12 act – activators of H. contortus DAF-12 nuclear receptor. HEK293 hcDAF-12 lit1-tk-luc reporter, luminescence; 0% DMSO, 100% Δ7-dafachronic acid. activation, % at 6.8 µM. 370,000 tested, 1.4% active;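 active means activation above the mean of all tested compounds plus 3 SD, cut at about 5.5% in these data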;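 further: 100% = response to 3 µM Δ7-dafachronic acid high control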
hgDAF12 agonist – agonists of H. glycines DAF-12 nuclear receptor. HEK293 GAL4-hgDAF12 UAS-luciferase reporter, agonist luminescence; normalized to butyrate control. activation, % at 6.8 µM. 370,000 tested, 1.8% active;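 active means activation above a cutoff set at the mean of all screened compounds plus 3 SD, cut at about 10% in these data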;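 further: 0% = DMSO wells and 100% = sodium butyrate wells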
ssDAF12 agonist – activators of S. stercoralis DAF-12 nuclear receptor | HEK293 ssDAF-12/GRIP1 lit1-tk-luc reporter, luminescence; % of 3 µM dafachronic acid response | activation, % at 6.8 µM | AID 652126 | 370,000 tested, 1% active;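 active means activation above the mean over all tested compounds plus 3 SD, cut at about 0.9% in these data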;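 further: 0% = DMSO-only wells and 100% = 3 µM delta7-dafachronic acid wells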
Starred values were filed as active, the others as inactive; x = no result given. A selection: hits, their analogues and other compounds. The true share with any hit is near 4.1%.

SMILES	DAX1 inh-1	DAX1 inh-2	hcDAF-12 act	hgDAF12 agonist	ssDAF12 agonist
COC(=O)C1C(=O)c2c([nH]c(C(=O)OCC3CCCO3)c2C)CC1C (stereo not given)	5.8*	3	4	7	0
CCOc1ccc(NC(=O)c2cc(Cl)nc3ccccc23)cc1	4.3*	0	1	1	0
CCN(CC)S(=O)(=O)c1ccc(NC(=O)c2ccc(Cl)nc2)cc1	-1	-1	-3	-4	-2
O=C(/C=C/c1cccc([N+](=O)[O-])c1)N1CCN(C(=O)c2ccco2)CC1	-2	0	-1	1	-2
CCC(C)c1ccc(NC(=O)c2ccco2)cc1 (stereo not given)	-4	3	3	11*	0
COc1ccccc1-c1ccc(Nc2cccc(C(C)=O)c2)nn1	1	0	1	4	-2
Cc1cccc(NC(=O)c2onc3c2CCCC3)c1C	2	2	2	11*	0
Cc1nc2sc3c(c2c(=O)o1)CCCC3	0	0	5	-1	1.0*
Cc1cc(C)n(CCN(C)C(=O)CCc2nnc(CCC3CCCCC3)o2)n1	3	2	2	12*	1.2*
COC(=O)c1c(NC(C)=O)sc(C(=O)Nc2ccccc2F)c1C	0	3	1	13*	-1
O=C(CSc1nnc(-c2cccnc2)n1-c1ccccc1)Nc1ccccc1	-2	0	-2	12*	-1
CC(C)CNC(=O)OCc1cn(Cc2ccc(C(F)(F)F)cc2)nn1	x	0	-1	-2	-1
COc1ccc(C(=O)N/N=C(\C)CC(=O)Nc2ccc(N(C)C)cc2)c(OC)c1	4.7*	0	-1	2	-1
CCC(=O)Nc1ccc2c(c1)C(=O)N(C)[C@@H]1CC[C@@H](CC(=O)NCCN3CCCCC3)O[C@H]1CO2	x	0	-2	5	-1
CCCN1Cc2cccc(C(=O)Nc3ccc4c(c3)OCCO4)c2C1=O	4.6*	0	1	2	-1
COc1ccc(OC)c(CNS(=O)(=O)c2ccccc2Br)c1	x	0	-1	1	-1
C[C@H]1[C@@H](NC(=O)C2CCCCC2)CC[C@@]23CCCN2C(=O)CCC[C@@H]13	x	x	-1	-1	-2
COc1cc(CN2CCC(Cc3ccccc3)CC2)cc(OC)c1OC	5.1*	0	-1	1	-2
N/C(=N\OC(=O)COc1ccc(Br)cc1Cl)c1cccnc1	1	0	2	12*	-1
Cc1cccc(CCNC(=O)Cn2nc(-c3ccccc3)ccc2=O)c1	x	-1	-3	1	0
CCN(CC)c1ccc(/C=N/NC(=O)c2cc3ccccc3[nH]2)cc1	0	0	0	3	0
Cc1onc(-c2ccccc2)c1C(=O)Nc1ccc(NC(=O)c2c(-c3ccccc3)noc2C)cc1	5.1*	0	2	1	-1
Cc1nc(NC(=O)c2cnccn2)ccc1Br	4.2*	1	3	11*	0
CN(C)Cc1c(C(C)(C)O)[nH]c2cc(C(F)(F)F)ccc12	x	-1	1	-1	-1
N#CC1=C(N)Oc2c(ccc3cccnc23)C1c1ccccc1 (stereo not given)	0	-2	-2	-2	-1
SMILES	DAX1 inh-1	DAX1 inh-2	hcDAF-12 act	hgDAF12 agonist	ssDAF12 agonist
Cc1cc(/C(N)=N/OC(=O)c2ccc(Cl)cc2)no1	x	2	4	11*	0
Cc1ccc(S(=O)(=O)Nc2ccc(-c3nc4ccc(C)cc4s3)cc2)cc1	-1	0	1	1	-1
Cc1ccc(NC(=O)CSc2nnc(-c3cccnc3)n2-c2ccc(C)cc2)cc1	0	0	-2	-2	-1
O=C(CSc1ncccn1)NCc1cccc(Cl)c1	1	0	4	12*	-1
CCCCc1c(-c2ccccc2OC)ncn1Cc1cccc(F)c1	x	0	0	-3	-2
CC(=O)NC(CC(=O)OCC(=O)c1cc(C)ccc1C)c1ccccc1 (stereo not given)	0	4.3*	0	-1	-1
Cc1ccc2nc(-c3ccccc3O)c(Nc3ccc4c(c3)OCCO4)n2c1	0	0	2	0	-1
CC/C(=N/Nc1ccccc1)c1cnnc(-c2ccccc2)n1	0	1	1	2	-1
O=C(COC(=O)C1=COCCO1)Nc1ccccc1	4.4*	1	1	1	0
COc1ccc(NC(=O)Nc2ccccc2C(=O)N2CCCC2)cc1OC	x	1	-1	-2	-1
Cc1onc(-c2ccc(Cl)cc2)c1-c1ccn(S(=O)(=O)c2ccccc2)n1	x	-1	1	2	-1
Cn1cc(NC(=O)OCc2ccc(Cl)cc2)c(C(F)(F)F)n1	1	3.7*	1	2	0
COC(=O)c1ccc(N/C=C/C(=O)c2ccccc2)cc1	4.5*	1	0	8	0
O=C(Oc1cccc2ccccc12)c1ccccc1	7.1*	2	0	3	-1
CCc1cc2c(nc1CC)CCCN2S(=O)(=O)c1ccccc1C	x	-1	-3	-3	0
Cc1nc2cc(NC(=O)NCc3ccc4c(c3)OCO4)ccc2o1	1	0	-2	3	-1
Cc1cc(NC(=O)C(C)SCC(=O)Nc2nnc(CC(C)C)s2)no1 (stereo not given)	1	3.6*	-1	1	-1
Cc1nc(SCC(=O)NC(=O)NCCC(C)C)c2c(-c3cccs3)csc2n1	0	0	-2	-2	2.1*
COc1cccc(CNC(=O)[C@H]2CCCN2C(=O)[C@H]2CCCN2C(=O)c2ccc(Cl)cc2)c1	x	0	-1	-1	0
O=[N+]([O-])c1ccccc1S(=O)(=O)Oc1ccc(/C=N/n2cnnc2)cc1	2	-1	3	8	1.2*
O=C(NCc1ccccc1)O[C@H]1CC[C@@]23CCCN2C(=O)CCC[C@H]3C1	x	x	-2	2	-2
Cc1ccc(S(=O)(=O)NC2=C(N3CCN(Cc4ccccc4)CC3)C(=O)c3ccccc3C2=O)cc1	5.3*	1	0	1	-1
O=C(/C=C/c1ccccc1)Nc1cccnc1Cl	2	2	2	10	1.8*
CCOC(=O)CNC(=O)c1ccc(OCC(F)(F)F)cc1	1	2	1	13*	0
CCSc1nnc(NC(=O)C2CCCCC2)s1	4.7*	1	1	5	0
Cc1cc(/C=C(\C#N)C(=O)Nc2ccccc2)c(C)n1-c1ccc2c(c1)OCO2	0	-1	-2	-1	-1
CCOC(=O)N1CCC(N2C(=O)c3ccccc3C2Nc2ccc3c(C)cc(=O)oc3c2)CC1 (stereo not given)	5.4*	1	4	-2	-1
Cc1nc2ccccc2nc(C)c1=NOCc1ccc(C#N)cc1	2	2	4	11*	0
CCCNCc1nnc(-c2ccccc2Cl)o1	1	0	-1	3	-1

Source: PubChem
